# According to the supplement of paper PMC7595190:
# Unmarked numbers belong to inactive results.
# Experiments:
# Experiment in all cases: CellTox Green cytotoxicity fluorescence relative to DMSO vehicle (fold of vehicle RFU); higher = more cell death (loss of membrane integrity), active = 2 or more
# CMK = test system: CMK
# Method in brief: (§1)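 CellTox Green reagent was added when MV4-11, CMK and Kasumi-1 cells were seeded at 4.0 × 10^4 cells per well, and single compounds from the Selleckchem apoptosis library were added at final 0.01, 0.1 and 1 µM in DMSO (vehicle 0.1% DMSO). Fluorescence at Ex 485 nm and Em 520 nm was read after 24, 48 and 72 h at 37 °C, 5% CO2. The reported cytotoxicity corresponds to loss of membrane integrity, given as fold of the DMSO vehicle.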
# Kasumi-1 = test system: Kasumi-1
# Method in brief: as §1
# MV4-11 = test system: MV4-11
# Method in brief: as §1
Structure (SMILES),"CellTox Green cytotoxicity fluorescence (CMK; 0.01 µM, 24 h)","CellTox Green cytotoxicity fluorescence (CMK; 0.01 µM, 48 h)","CellTox Green cytotoxicity fluorescence (CMK; 0.01 µM, 72 h)","CellTox Green cytotoxicity fluorescence (CMK; 0.1 µM, 24 h)","CellTox Green cytotoxicity fluorescence (CMK; 0.1 µM, 48 h)","CellTox Green cytotoxicity fluorescence (CMK; 0.1 µM, 72 h)","CellTox Green cytotoxicity fluorescence (CMK; 1 µM, 24 h)","CellTox Green cytotoxicity fluorescence (CMK; 1 µM, 48 h)","CellTox Green cytotoxicity fluorescence (CMK; 1 µM, 72 h)","CellTox Green cytotoxicity fluorescence (Kasumi-1; 0.01 µM, 24 h)","CellTox Green cytotoxicity fluorescence (Kasumi-1; 0.01 µM, 48 h)","CellTox Green cytotoxicity fluorescence (Kasumi-1; 0.01 µM, 72 h)","CellTox Green cytotoxicity fluorescence (Kasumi-1; 0.1 µM, 24 h)","CellTox Green cytotoxicity fluorescence (Kasumi-1; 0.1 µM, 48 h)","CellTox Green cytotoxicity fluorescence (Kasumi-1; 0.1 µM, 72 h)","CellTox Green cytotoxicity fluorescence (Kasumi-1; 1 µM, 24 h)","CellTox Green cytotoxicity fluorescence (Kasumi-1; 1 µM, 48 h)","CellTox Green cytotoxicity fluorescence (Kasumi-1; 1 µM, 72 h)","CellTox Green cytotoxicity fluorescence (MV4-11; 0.01 µM, 24 h)","CellTox Green cytotoxicity fluorescence (MV4-11; 0.01 µM, 48 h)","CellTox Green cytotoxicity fluorescence (MV4-11; 0.01 µM, 72 h)","CellTox Green cytotoxicity fluorescence (MV4-11; 0.1 µM, 24 h)","CellTox Green cytotoxicity fluorescence (MV4-11; 0.1 µM, 48 h)","CellTox Green cytotoxicity fluorescence (MV4-11; 0.1 µM, 72 h)","CellTox Green cytotoxicity fluorescence (MV4-11; 1 µM, 24 h)","CellTox Green cytotoxicity fluorescence (MV4-11; 1 µM, 48 h)","CellTox Green cytotoxicity fluorescence (MV4-11; 1 µM, 72 h)"
CC[C@H](NC(=O)[C@H](C)NC)C(=O)N1C[C@@H](O)C[C@H]1Cc1c(-c2[nH]c3cc(F)ccc3c2C[C@@H]2C[C@H](O)CN2C(=O)[C@H](CC)NC(=O)[C@H](C)NC)[nH]c2cc(F)ccc12 [Birinapant],0.985,0.974,0.988,0.998,0.996,1,0.983,1.03,0.952,0.993,1.03,1.05,1.02,1.1,1.2,1.04,1.26,1.5,0.987,0.989,1,0.988,1.04,1.08,1.03,1.2,1.32
CC(C)c1cc2c(N3CCN(C4=NCC(C)(C)S4)CC3)ncnc2s1 [MI-3 (Menin-MLL Inhibitor)],0.943,0.954,0.984,0.923,0.941,0.923,,,,0.955,0.967,0.974,0.987,1.01,0.966,,,,,,,,,,,,
CCC(CC)n1ccc2c(C(=O)NCc3c(C)cc(C)[nH]c3=O)cc(C#N)cc21,0.768,0.767,0.8,,,,,,,,,,0.942,0.956,0.925,1.01,0.971,0.978,0.856,0.857,0.869,,,,,,
CC(=NNC(=S)N1CCC1)c1ccccn1,0.934,0.962,1.02,0.922,1.29,1.42,1.04,1.42,1.4,1.01,1.03,1.19,0.971,1.18,1.6,1.02,1.25,1.49,0.984,1.31,2.11 (active),0.983,1.53,2.27 (active),1.02,1.38,1.68
CCCC[C@@H](C=O)NC(=O)[C@H](CC(C)C)NC(=O)OCc1ccccc1 [Calpeptin],1,0.98,0.961,0.992,1,1.02,0.994,1.01,1.01,0.957,0.968,0.962,0.965,0.93,0.913,1.01,1.02,1.03,0.979,0.988,0.986,1.01,1.02,1.01,1.01,1.01,0.999
CNC(=O)c1ccc(Nc2ncc(C(F)(F)F)c(NCc3nccnc3N(C)S(C)(=O)=O)n2)cc1 [Defactinib],0.942,0.942,0.941,0.923,0.931,0.915,0.945,1.01,0.889,0.961,0.964,0.942,0.955,0.958,0.956,0.931,0.985,0.991,0.944,0.943,0.952,0.955,0.991,1.01,1,1.12,1.29
C[C@H]1Oc2cc(cnc2N)-c2c(nn(C)c2C#N)CN(C)C(=O)c2ccc(F)cc21,0.989,0.966,0.982,0.951,0.957,0.948,1,1.05,1.07,1.05,1.01,1.01,1.01,0.988,0.997,0.922,0.929,0.914,0.984,0.959,0.958,0.992,0.992,0.992,0.964,0.976,0.975
